High-throughput results from PubChem.
Rows were chosen to be rich in hits. Some 7.6% of all compounds tested hit in one or more screens of this group.
KCNH2 WT inh – inhibitors of human wildtype KCNH2 potassium channel; U2OS, BacMam KCNH2, thallium flux FluxOr; active compounds read low; activity change, % at 1.84 µM; 0.37% of 340,000 active;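 active = maximum activity change below -70%; inconclusive = maximum activity change between -70% and -50%; inactive = maximum activity change above -50%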; note: % is set by controls: 0 for no effect and ±100 for the full control effect
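U2OS cells were transduced with wild-type KCNH2 virus (2.03 x 10^8 / mL) for 4 h at room temperature, then cultured overnight at 37 C. Thallium flux was read with FluxOr dye. Rate constants were normalized to DMSO controls.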
KCNH2 3.1 block – KCNH2 3.1 (human) potassium channel inhibition | 0.95% of 340,000 active | activity change, % (tested at about 1.8 µM) | U2OS KCNH2 3.1, thallium flux FluxOr; active compounds read low;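 active = maximum activity change below -70%; inconclusive = maximum activity change from -70% to -50%; inactive = maximum activity change above -50%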;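 note: thallium influx rate constant from kinetic fluorescence after stimulation buffer; % is set by controls: 0 for no effect and ±100 for the full control effect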
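Thallium flux read-out: FluxOr dye with Red40 quencher in HBSS/HEPES, 45 min at RT. Rate constants from kinetic reads were normalized to positive and negative DMSO controls. Cells: U2OS virally expressing the 3.1 isoform.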
MCF10A rerep – induces DNA re-replication in MCF 10a normal breast cells. Potency, µM (titrated, usually from 46.1 µM), without a hit: at the highest dose activity, positive = re-replication, usual class: activators. 2.9% of 350,000 active. MCF 10A DNA re-replication, Hoechst nuclear intensity, 48 h. AID 624296; note: potency is the fitted concentration of half-maximal effect; % of control where 0% means no effect; nearly all actives have a fitted effect of over 50% in size
SW480 rerep – inducers of DNA re-replication in SW480 colon cancer cells | SW480 DNA re-replication, Hoechst DNA content imaging, 48 h | Potency, µM (titrated, usually from 46.1 µM), without a hit: at the highest dose re-replication activation, actives largely listed as activators | 1.8% of 340,000 active; note: potency is the fitted concentration of half-maximal effect; % of control where 0% means no effect; nearly all actives have a fitted effect of over 55% in size
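Quantitative HTS format with DMSO vehicle controls; 48 hr drug incubation at 37 C, then 40 min Hoechst staining and scanning imager measurement at 405 nm excitation.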
KB-V1 cytotox – kills drug-selected multidrug resistant KB-V1 cells; 3.4% of 400,000 active; AID 1347076; Potency, µM (highest dose often 46.1 µM), hits mostly cytotoxic; KB-V1 MDR cells viability, CellTiter-Glo, 72 h; note: potency is the fitted concentration of half-maximal effect; % is set by controls: 0 for no effect and ±100 for the full control effect; nearly all actives have a fitted effect of over 60% in size
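Potencies derive from concentration-effect curves fitted to normalized luminescence (CellTiter-Glo) of KB-V1 cells treated for 72 h at 37 degrees C in phenol-red-free DMEM containing 10% FBS.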
KB-3-1 cytotox – KB-3-1 parental cell cytotoxicity; KB-3-1 viability, CellTiter-Glo ATP luminescence, 72 h; Potency, µM (titrated, usually from 46.1 µM), most hits filed as cytotoxic; 1.4% of 400,000 active; note: potency is the fitted concentration of half-maximal effect; % is set by controls: 0 for no effect and ±100 for the full control effect; nearly all actives have a fitted effect of over 60% in size
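Parental KB-3-1 adenocarcinoma cells in phenol-red-free DMEM with 10% FBS were pin-treated with compounds at several concentrations, incubated 72 h at 37 °C, and viability read by CellTiter-Glo luminescence; concentration-effect curves were fitted after normalization.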
The depositor's hits bear a star; i = inactive; ? = inconclusive; . = no result shown; [ ] = dose if it differs, or a comment. Unless noted, calls come from the whole dose curve; as a rule, active = well fitted curve in the direction sought with a large enough effect; inconclusive = small, poorly fitted or top-dose-only effect, or another doubt; inactive = no such curve, though single readings can be large; an effect the other way counts as inactive or inconclusive.

SMILES	KCNH2 WT inh	KCNH2 3.1 block	MCF10A rerep	SW480 rerep	KB-V1 cytotox	KB-3-1 cytotox
CCOC(=O)CCc1c(C)c2ccc(O)cc2oc1=O	33	-1	-11%	-2%	i	i
COc1ccc(C(=O)c2cnc3ccccc3c2-c2ccccc2)cc1	-1	-22	18µM*	?	18µM*	23µM*
Cn1nccc1NC(=O)Nc1ccc(Cl)cc1	-9	-86*	-1%	?	i	i
Cc1cc(-c2ccccc2)[nH]c(=O)c1C#N	3	23	0%	-1%	i	i
CC(C)OC(=O)CSc1nnc(-c2ccccn2)n1-c1ccccc1	-4	-17	2%	-7%	i	i
CN(Cc1cccnc1)Cc1cn(Cc2ccccc2)nc1-c1ccc2c(c1)OCO2	-4	2	3%	2%	?	i
Cc1cc(O)c(C(c2ccccc2)N2CCN(c3ccccc3)CC2)c(=O)n1Cc1ccco1 (stereo unspecified)	.	.	.	.	i	i
O=C(CCS(=O)(=O)c1ccc(Br)s1)Nc1cc(C(F)(F)F)cc(C(F)(F)F)c1	.	.	.	.	?	i
COc1cccc(OC)c1OCCCCn1cnc2ccccc2c1=O	.	21	?	-57%	?	i
CC1(C)C(=O)N(CCN2CCC(C(=O)c3ccc(F)cc3)CC2)c2ccccc21	17	-75*	-22%	13%	i	i
COC(=O)N(C)C[C@H]1OCc2cnnn2CCCC(=O)N([C@H](C)CO)C[C@H]1C	-5	-7	.	.	i	i
FC(F)(F)c1ccccc1NC(=S)N1CCc2ccccc2C1	.	-15	3%	-33%	?	i
Cc1ccc(/C=C/c2ccc(=O)n(Cc3ccccc3Cl)n2)cc1	2	-16	?	-5%	21µM*	?
O=C(/C=C/c1ccc(Cl)cc1)N1CCN(c2ccc([N+](=O)[O-])c(N3CCOCC3)c2)CC1	-30	?	2%	-54%	2.3µM*	?
O=C(CN1CCN(C(=O)c2cccc(-n3cnnn3)c2)CC1)Nc1ccccc1Cl	-38	-73*	3%	-3%	i	i
O=C(Oc1ccccc1/C=C\C(=O)c1cc2ccccc2o1)c1ccccc1	-13	-11	?	?	i	i
CC(C)(C)NC(=O)C(c1ccc(-c2ccccc2)cc1)N(C[C@H]1CC[C@@H]([C@@H]2CC[C@H](CO)O2)O1)C(=O)c1cccc(Cl)c1 (stereo partly specified)	-2	-8	?	10%[9.22 µM]	i	15µM*
COc1ccc(-c2cc(=Nc3ccc(C(=O)O)cc3)c3cc(C)ccc3o2)cc1	4	-14	13%	-5%	i	i
Cc1cc(C(=O)N2CCN(Cc3ccc4c(c3)OCO4)CC2)cs1	-4	-44	?	-6%	15µM*	i
COCCCNC(=S)Nc1cc2oc3ccccc3c2cc1OC	-18	-9	9.2µM*	12µM*	?	?
CN(N=O)c1ccc(/C=C2\C=Cc3ccccc32)cc1	.	.	.	.	i	?
O=C(Cc1cccc(C(F)(F)F)c1)NCc1cccc(Cl)c1	-4	1	?	?	i	i
CCN1CCN(c2oc(-c3ccccc3C)nc2S(=O)(=O)c2ccccc2)CC1	-22	-43	5%	-5%	i	i
O=C(O)c1cccc(Nc2nc3ccccc3nc2NS(=O)(=O)c2ccccc2)c1	-7	14	14%	1%	i	i
Oc1c(C(Nc2ccccn2)c2cccnc2)cc(Cl)c2cccnc12 (stereo unspecified)	4	-4	23µM*	6.5µM*	i	?
SMILES	KCNH2 WT inh	KCNH2 3.1 block	MCF10A rerep	SW480 rerep	KB-V1 cytotox	KB-3-1 cytotox
O=C(CN1c2cccc3cccc(c23)S1(=O)=O)NCCc1ccccc1	1	-5	11%	5%	21µM*	i
CC(C)(C)c1ccc(CC(=O)N2CCC2(C)C(=O)Nc2cnc3ccccc3c2)cc1 (stereo unspecified)	.	.	.	.	16µM*	?
O=c1c2nnn(-c3ccccc3)c2ncn1C/C=C/c1ccccc1	2	4	-3%	-2%	i	i
Cn1c(=O)[nH]c(=O)c2c1nc(N1CCCC1)n2CCCSc1nnnn1-c1ccccc1	1	-4	?	9%	6.5µM*	i
CCCCC(O)(c1ccc(OC)cc1)C(CN1CCOCC1)c1ccccc1 (stereo unspecified)	0	2	8%	25%	?	i
CCCCCCC(=O)Nc1ccc2nc3c(=O)n(C)c(=O)n(C)c3nc2c1C	.	.	.	.	?	i
COc1ccc(N(C)S(=O)(=O)c2cccc(C(=O)N3CCN(c4cccc(C)c4C)CC3)c2)cc1	-1	7	12%	28%	i	16µM*
NC(CO)(CO)CO	.	.	4%	1%	.	.
O=C(NCc1ccccc1)c1c(Cl)nc(Cl)c(Cl)c1Cl	6	-1	18µM*	6.5µM*	i	16µM*
Cc1ccccc1Cn1nc(C)c(NC(=O)C2(C)CC2(Cl)Cl)c1C (stereo unspecified)	4	6	7%	18µM*	?	i
C=Cc1ccc(Cn2c(C(=O)O)c(CNCc3ccc(F)cc3)c3ccc(C)cc32)cc1	.	.	.	.	i	7.3µM*
COC(=O)[C@@]12C[C@@H](CC(=O)NCC34CC5CC(CC(C5)C3)C4)C(=O)N(CCc3ccc(OC)c(OC)c3)C1=CCC(C)(C)C2	.	.	.	.	23µM*	?
Cc1cc(C)c2[nH]c(=O)c(CN(Cc3nnnn3C3CCCC3)C3CCCCC3)cc2c1	-5	-4	-1%	-5%	i	i
COc1ccc(Cl)cc1Cn1c(C)c(C(=O)NCc2cccc(Cl)c2)sc1=O	.	.	.	.	15µM*	i
Cn1nccc1NS(=O)(=O)c1ccc(C(C)(C)C)cc1	2	-9	8%	-4%	?	i
O=C(Nc1ccccc1N1CCOCC1)c1ccc2ccccc2c1	-7	-5	7%	26%	i	i
CCCCOc1ccc(-c2nnn(CC(=O)NCc3ccco3)n2)cc1	18	-5	3%	1%	4.1µM*	?
CC(C)NC(=O)COc1ccc(Cl)cc1Cl	-29	6	?	16µM*	?	i
Cc1cc(=O)n2nc(N(C)CC(=O)NCc3cccc(Br)c3)sc2n1	.	.	.	.	i	i
COc1ccc2c(C=O)c[nH]c2c1	-2	-3	-1%	-1%	i	i
Cc1nc2ccccc2c(=O)n1/N=C/c1c(O)ccc2ccccc12	-1	7	13%	2.9µM*	i	i
COc1cc2c(cc1OC)CN(c1nc(CN3CCCCC3)nc3sc4c(c13)CCCC4)CC2	-3	-14	?	?	i	i
CC(=O)N=c1c(C#N)cc2c(=O)n3ccccc3nc2n1CCCOC(C)C	-3	8	?	16µM*	i	i
CC(C)c1ccc(C(=O)Nc2cccc3cccnc23)cc1	.	.	.	.	i	i
